Screen size: about 290,000 compounds; about 2,100 (0.72%) were called active. A call without a number means that no potency is given here. Another 4% or so got no clear call; they are omitted. The call rests on the fitted dose curve; in most records, active means well fitted inhibition curve with a large enough effect; inconclusive means small, poorly fitted or top-dose-only effect, or effect the other way; inactive means flat fitted curve, though single readings scatter. For the sample, actives were picked, then their nearest neighbours and some compounds at random.
Target: Fructose-bisphosphate aldolase (Giardia intestinalis (strain ATCC 50803 / WB clone C6)) (UniProt A8B2U2)
Sequence (A8B2U2 whole entry, looked up): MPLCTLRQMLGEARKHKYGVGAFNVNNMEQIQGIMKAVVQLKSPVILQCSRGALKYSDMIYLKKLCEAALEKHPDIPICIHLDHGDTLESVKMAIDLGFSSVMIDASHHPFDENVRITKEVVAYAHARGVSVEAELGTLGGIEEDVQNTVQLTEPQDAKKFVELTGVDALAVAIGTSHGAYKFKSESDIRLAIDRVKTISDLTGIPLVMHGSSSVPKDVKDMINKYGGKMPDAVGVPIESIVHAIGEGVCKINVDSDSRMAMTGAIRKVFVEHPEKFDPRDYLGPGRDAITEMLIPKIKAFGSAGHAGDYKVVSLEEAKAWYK
Test: qHTS Assay for Inhibitors of Fructose-1,6-bisphosphate Aldolase from Giardia Lamblia; further: nearly all actives have a fitted effect of over 55% in size
Settings: purified Giardia FBPA; series mostly up to 59.6 µM
In short: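 40 nM FBPA preincubated 10 min at RT with compound (up to 57.5 uM final), then substrate plus GAPDH/TPI/NAD/arsenate coupling and diaphorase/resazurin added. Fluorescence read after 20 min at RT, 525/598 nm.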
Potency means the concentration at half of the fitted maximal effect.

| Structure (SMILES) | Potency |
| --- | --- |
| COC(=O)c1ccccc1NC(=O)C1CCN(C(=O)N2CCOc3ccccc32)CC1 | inactive |
| O=C(NC(=S)Nc1ccc(S(=O)(=O)Nc2ncccn2)cc1)c1cccc(Br)c1 | inactive |
| COc1cccc(C(=O)N2C[C@H]3C[C@@H](C2)c2cccc(=O)n2C3)c1 | inactive |
| CCOC(=O)[C@@H]1[C@H]2COc3cc(OC)ccc3[C@@H]2N2C(=O)N(c3cccc(C)c3)C(=O)[C@@]12C | inactive |
| C/C(=N\NC(=O)c1cccnc1)c1ccc(-c2ccccc2)cc1 | inactive |
| S=C(c1ccccc1)N1CCCC1 | inactive |
| O=C(Nc1ccc(O)cc1)c1ccc(NC(=O)c2ccco2)cc1 | inactive |
| COc1ccccc1-c1nnc(NC(=O)c2cccc(N3C(=O)CCC3=O)c2)o1 | inactive |
| Cc1cc(F)ccc1NC(=S)NCCc1ccccc1 | inactive |
| CNC(=S)N/N=C/c1ccc(N2CCOCC2)s1 | 12.6 µM (active) |
| O=C(O)c1c(NC(=O)N2CCCC2)sc2c1CCCC2 | inactive |
| CC1(C)Cc2ccccc2/C(=C/C(=O)c2ccccc2)N1 | inactive |
| Cc1ccc(CNC(=O)C2CCCN2S(=O)(=O)c2ccc3c(c2)C(C)(C)C(=O)N3C)cc1 (stereo not drawn) | inactive |
| CCCOC1CCCN(C(=O)c2cc(COc3cncc(Cl)c3)on2)C1 (stereo not drawn) | inactive |
| COc1ccc(C(=O)CC(=O)c2ccc(C)cc2)c(O)c1 | inactive |
| CO/N=C(\C(=O)N[C@@H]1C(=O)N2C(C(=O)O)=C(COC(C)=O)CS[C@H]12)c1csc(N)n1 (stereo in doubt) | inactive |
| CCOc1ccc(OCC)c(NC(=O)CCS(=O)(=O)c2ccc(C)cc2)c1 | inactive |
| Cc1ccc(C(=O)Nc2cccc3ncccc23)cc1[N+](=O)[O-] | inactive |
| C=CCCN(C(Cc1ccccc1)C(=O)OC)S(=O)(=O)c1cc(Br)ccc1Br (stereo not drawn) | inactive |
| N=c1ccccn1Cc1ccccc1 | inactive |
| COCCNC(=S)Nc1cc(S(=O)(=O)N2CCOCC2)ccc1N1CCCCC1 | 2.81 µM (active) |
| O=C(/C=C/c1ccco1)NC(=S)Nc1ccccc1Br | inactive |
| CC/C(=N\NC(=O)c1c(C)nc2ccccn12)c1ccc(Cl)cc1 | inactive |

| Structure (SMILES) | Potency |
| --- | --- |
| COC(=O)c1ccccc1NC(=S)NC(=O)c1ccccc1F | inactive |
| Cc1ccc(OCCCCc2c(C)n[nH]c2C)cc1 | 20 µM (active) |
| Cc1cc(C)cc(N(CC(=O)NC2CCCC2)C(=O)CCC(=O)Nc2nccs2)c1 | inactive |
| Oc1c(C=Nc2cccc3nsnc23)ccc2ccccc12 | 5 µM (active) |
| COC(=O)CC1=NN(c2nc(C)cc(C)n2)C(=O)C1 | 5.61 µM (active) |
| NC(=O)CC(NC(=O)Cc1ccc(Br)cc1)c1ccc(NC2CC3CCC2C3)c([N+](=O)[O-])c1 (stereo not drawn) | inactive |
| COc1ccccc1CN1CCN(Cc2cc(OC)c(OC)cc2OC)CC1 | 25.1 µM (active) |
| O=c1[nH]c(=O)n(-c2ccccc2)c(O)c1C=NC12CN3CN(CN(C3)C1)C2 | inactive |
| CC(=O)NCCC(=O)Nc1cc(S(=O)(=O)N2CCOCC2)ccc1N1CCOCC1 | inactive |
| CCc1ccc2c(c1)C(c1ccc([N+](=O)[O-])cc1)=NNC(c1ccccc1)=N2 | inactive |
| CC(=O)NC(CC(=O)Nc1nccs1)c1ccccc1 (stereo not drawn) | inactive |
| N#Cc1c(-c2ccccc2)cc(-c2ccccc2)nc1SCC(=O)O | inactive |
| CCCC1=Nc2cc(C(=O)NCCN3CCCC3)ccc2Sc2ccccc21 | inactive |
| C=CCNC(=S)N/N=C/c1ccc(C)s1 | inactive |
| O=C(N/N=C/c1ccco1)c1ccc(C(=O)N/N=C/c2ccco2)o1 | inactive |
| Cc1ccc(/C=C(\C#N)C(=O)Nc2cccc3ncccc23)o1 | 5.61 µM (active) |
| CN1C(=O)/C(=C\c2ccc(-c3ccccc3)o2)SC1=S | 4.46 µM (active) |
| CCOCCOC(=O)C1=C(C)NC(=O)NC1c1ccc2c(c1)OCO2 (stereo not drawn) | inactive |
| CCCOc1ccc(-c2nc(N)n[nH]2)cc1 | inactive |
| O=C(CN1CCN(c2ccccc2)CC1)Nc1ccc(F)cc1 | inactive |
| Cc1cc(C)c2c(=O)[nH]c(SCC(=O)Nc3ccc(Br)cc3)nc2n1 | 31.6 µM (active) |
| Cc1cccc(NC(=S)NCCc2ccc(Cl)cc2)c1C | inactive |
| Oc1cc(O)c2c(c1)OC(c1ccc(O)c(O)c1)C(O)C2 (stereo not drawn) | 9.98 µM (active) |

| Structure (SMILES) | Potency |
| --- | --- |
| CC[C@]1(c2ccccc2OC)C(=O)N(C(=O)OC)N1C(=O)OC | inactive |
| COc1cc(OC)c(C(=S)N2CCCC2)cc1OC | inactive |
| Cc1cc(C)c(C#N)c(N2CCC(C(N)=O)CC2)n1 | inactive |
| C/C(=N\NC(=O)c1cccc([N+](=O)[O-])c1)c1cccnc1 | inactive |
| Cc1ccc(OCc2n[nH]c(=S)n2-c2ccc(C)cc2)cc1 | inactive |
| O=C(NC(=S)Nc1ccc(S(=O)(=O)N2CCOCC2)cc1)c1ccccc1[N+](=O)[O-] | inactive |
| O=C(NC(=S)N1C[C@H]2C[C@H](C1)c1cccc(=O)n1C2)c1ccc(F)cc1 | 7.94 µM (active) |
| O=C(N/N=C/c1ccccn1)c1cccnc1 | 4.46 µM (active) |
| CCOC(=O)N1CCC(NC(=O)c2ccc3nc(N4CCOCC4)sc3c2)CC1 | inactive |
| CSc1nnc(C2CCCN(CC(=O)Nc3ccccc3N3CCOCC3)C2)n1C(C)C (stereo not drawn) | inactive |
| COc1ccc2oc(=O)c(C(=O)NCc3ccccn3)cc2c1 | inactive |
| Cc1ccc(C(=O)NC2CCN(C(=O)Nc3ccc(F)cc3)CC2)cc1 | inactive |
| COc1cc(CN2CCN(Cc3ccc(C)cc3)CC2)c([N+](=O)[O-])cc1OC | 5.61 µM (active) |
| Cc1cccc(S(=O)(=O)N2CN(CC3CCCO3)c3nc4ccccc4nc32)c1 (stereo not drawn) | inactive |
| O=C(N/N=C/c1ccc(O)c2ccccc12)c1cccnc1 | inactive |
| N#Cc1c(N2CCCCC2)nc(N)c2c(N)nc(SCC(=O)O)cc12 | 12.6 µM (active) |
| Cc1ccc(C(=O)Nc2nnc(C3=COCCO3)o2)cc1C | 31.6 µM (active) |
| Cc1ccc(-n2c(SCC(=O)N3CCC(C(=O)O)CC3)nc3ccccc3c2=O)cc1C | inactive |
| CC(=O)OCCN(CCCn1c(-c2ccncc2)nc2ccccc21)c1nc(-c2ccc(C)cc2)cs1 | inactive |
| O=C(NCc1ccccn1)c1ccc2nc(-c3ccco3)c(-c3ccco3)nc2c1 | 2.81 µM (active) |
| N#CC1=C(N)Oc2n[nH]c(CSc3ccccc3)c2C12C(=O)Nc1ccccc12 (stereo not drawn) | inactive |
| COc1ccccc1/C=N/N1CCN(Cc2ccccc2Cl)CC1 | inactive |

Source: PubChem BioAssay AID2451 (National Center for Advancing Translational Sciences (NCATS), 2010)
